# Bioassay records from PubChem.
# Sampled rows, rich in hits. Any-hit rate of the full collection: about 21%.
# Pf growth 48h = Primary qHTS for delayed death inhibitors of the malarial parasite plastid, 48 hour incubation; P. falciparum luciferase growth in erythrocytes, 48 h; 310,000 compounds, 5.9% hits; Potency, µM (doses to about 28.7 µM), for inactives: at the top dose activity change, negative = inhibition, actives largely listed as inhibitors; further: potency means the concentration at half of the fitted maximal effect; on the % scale 0 is the no-effect control and ±100 the full control effect
#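 A one-generation exposure of luciferase-tagged malaria parasites in RPMI 1640/Albumax erythrocyte culture, 37 C and 5% CO2. Inhibition is inferred from decreased luminescence after adding detection reagent.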
# Sm TGR inh = qHTS Assay for the Inhibitors of Schistosoma Mansoni Peroxiredoxins. Schistosoma mansoni thioredoxin glutathione reductase (TGR), Q962Y6. purified TGR, DTNB reduction, TNB absorbance 405 nm. Potency, µM (top dose mostly 114 µM), for the others: top-dose activity change, negative = inhibition, most hits filed as inhibitors. 360,000 compounds, 3% hits. AID 485364, 2010; further: potency means the concentration at half of the fitted maximal effect; on the % scale 0 is the no-effect control and ±100 the full control effect; nearly all actives have a fitted effect of over 60% in size
#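 First, TGR (20 nM dispensed) and NADPH were mixed with compound. Second, a 15 min room-temperature incubation followed. Third, further NADPH and then DTNB were added to start the reaction. Finally, TNB absorbance was monitored kinetically.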
# NS1 inh = qHTS Assay for Inhibitors of Influenza NS1 Protein Function; 270,000 compounds, 0.4% hits; Potency, µM (doses to about 46.1 µM), inactives show top-dose activity, positive = more growth; calls by dose curve; further: potency means the concentration at half of the fitted maximal effect; actives are rising curves; nearly all actives have a fitted effect of over 50% in size
#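 OD600 was taken as the measure of yeast growth restored by compound in an NS1-expressing S. cerevisiae strain. Cells had been washed out of glucose medium and diluted 1:100 into galactose -URA medium, pH 6.0.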
# Pf growth 96h = Primary qHTS for delayed death inhibitors of the malarial parasite plastid, 96 hour incubation | P. falciparum luciferase reporter growth, 96 h | 320,000 compounds, 6.9% hits | Potency, µM (highest dose often 28.7 µM), without a hit: at the top dose activity change, negative = inhibition, most hits filed as inhibitors; further: potency means the concentration at half of the fitted maximal effect; on the % scale 0 is the no-effect control and ±100 the full control effect
#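 Erythrocytes infected with luciferase-expressing P. falciparum were dispensed at 2% hematocrit and 0.05% parasitemia (final), then incubated with compounds 96 hours at 37 C in 5% CO2. Luminescence after detection reagent addition reported growth.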
# Cycloheximide cs = Cycloheximide Counterscreen for Small Molecule Inhibitors of Shiga Toxin | cell reporter, cycloheximide protein synthesis inhibition counterscreen | max response, % | 300,000 compounds, 12% hits | AID 2314, 2010; in the data active means max response mostly above about 13%, no sharp cut-off; inactive means mostly below about 14%; further: read at 38.3 µM for the half of the compounds with a filed dose; 0% is about no effect
# Shiga toxin inh = A qHTS for Small Molecule Inhibitors of Shiga Toxin | Vero cells, Shiga toxin protein synthesis inhibition reporter | inhibition, % at 38.7 µM | 290,000 compounds, 9.2% hits; in the data active means inhibition mostly above about 28%, no sharp cut-off; inactive means mostly below about 43%; further: 0% is about no effect
# * = called active by the depositor; ? = inconclusive; / = no result shown; + = active, no number; [ ] = remark or other dose. Unless noted, the call rests on the fitted dose curve; in most records, active means well fitted curve in the direction sought with a large enough effect; inconclusive means small, poorly fitted or top-dose-only effect, or another doubt; inactive means no such curve, though single readings can be large; an effect the other way counts as inactive or inconclusive.
SMILES,Pf growth 48h,Sm TGR inh,NS1 inh,Pf growth 96h,Cycloheximide cs,Shiga toxin inh
CCS(=O)(=O)c1nc(S(=O)(=O)c2ccc(C)cc2)c(NC(C)c2ccccc2)s1 (stereo not drawn),/,-12%,/,/,/,/
CCOC(=O)Cc1csc(NC(=O)c2sc3nc4ccc(CC)cc4cc3c2N)n1,133%,11%,27%,35%,24*,81*
CCOc1ccc(-n2c(SCC(=O)c3c(N)n(C)c(=O)n(C)c3=O)nnc2-c2cccnc2)cc1,?,5%,3%,?,-5,-9
Brc1ccc(C2=N[C@@H](Cc3ccccc3)CO2)cc1,/,/,/,/,57*,+
CCSc1nc2cc(OC)c(OC)cc2c(=O)n1CCc1ccccc1,/,-2%,3%,?,-5,-27
O=C(NCc1ccccc1)c1ccc(-c2ccccc2F)o1,62%,3%,-43%,-2%,52*,41*
Cc1ccc(S(=O)(=O)N2CCN(C(=O)Cc3ccc(S(=O)(=O)N4CCOCC4)s3)CC2)cc1,?,0%,12%,12µM*,-2,-3
CSc1cccc(NC(=O)c2[nH]c(C)c(C(C)=O)c2C)c1,-73%,0%,-7%,?,44*,93*
CCOC(=O)c1c(-c2ccc(OC)cc2)csc1NC(=O)CCN1C(=O)c2ccccc2C1=O,-3%,8%,11%,?,-2,-8
CCOc1ccccc1C(=O)Nc1nn[nH]n1,0%,/,0%,3%,-2,-7
Cc1ccccc1OCC(=O)Nc1cccc(C(=O)O)c1,299%,2%,5%,-20%,26*,22
COc1cc2c(-c3ccc4cc[nH]c4c3)c(-c3ccsc3)oc(=O)c2cc1OC,?,-4%,/,2.3µM*,/,/
COc1ccc(-c2nc(Cn3c(SCc4cccc(F)c4)nc4ccncc43)c(C)o2)cc1OC,12µM*,?,-80%,-13%,12*,8
O=C1/C(=C/c2ccncc2)CCc2ccccc21,?,-31%,-8%,55%,34*,56*
CCN(C(=O)CSc1nc(-c2ccccc2)no1)c1cccc(C)c1,/,-24%,/,/,/,/
Cc1ccc(C(=O)O/N=C(\N)c2ccccn2)c(C)c1,?,5%,-58%,33%,-7,-22
COc1ccccc1-c1c(C#N)c(N)nc2c1CCc1ccccc1-2,12µM*,-6%,-23%,23%,6,4
CCOC(=O)C1C(c2cccs2)NC(=O)NC1(O)C(F)(F)F (stereo not drawn),-7%,-13%,-1%,/,-7,-5
Cc1ccc(C(=O)N/N=C/C2=Cc3ccccc3OC2C)cc1 (stereo not drawn),?,6%,-18%,?,10,11
Cc1cc2c(OCC(O)CNCc3ccco3)cccc2[nH]1 (stereo not drawn),2.9µM*,-31%,6%,3.3µM*,1,-6
Cc1scc(C(=O)NNC(=S)NC(C)c2ccccc2)c1C (stereo not drawn),7%,1%,1%,1%,0,18
CCOC(=O)c1c(C)oc2nc(C)nc(Nc3cc(C)cc(C)c3)c12,/,66%,/,/,/,/
COc1ccc(-c2nc(-c3cccc(C(F)(F)F)c3)no2)cc1OC,/,5%[11.4 µM],-6%,?,-4,-10
CCCCCn1c(=O)c2ccccc2n2c(CCl)nnc12,?,14µM*,-3%,?,33*,35
O=C(Cc1ccccc1)Nc1ccc(CN2CCOCC2)cc1,106%,-1%,-8%,-13%,31*,81*
SMILES,Pf growth 48h,Sm TGR inh,NS1 inh,Pf growth 96h,Cycloheximide cs,Shiga toxin inh
O=S(=O)(NCCCc1ccccc1)c1ccc(Cl)cc1,6%,-1%,-24%,9.3µM*,-1,-4
O=C(CCn1c(=O)c2cccn2c2cccnc21)N1CCN(c2cccc(Cl)c2)CC1,9.3µM*,-1%,-4%,?,-4,-2
CN(C(=O)C1=CC(c2ccc3c(c2)OCO3)=NS(=O)(=O)N1C)c1ccccc1,/,-24%,/,/,/,/
O=C1CCCC(=O)C1C1c2ccccc2CCN1C(=O)CCl (stereo not drawn),27%,45µM*,-3%,?,4,16
O=C(Cc1cccs1)N/N=C/C=C/c1ccccc1[N+](=O)[O-],49%,-6%,-3%,93%,22*,62*
C/C(=N\OCC(=O)Nc1ccccc1Br)c1cccs1,-2%,9%,/,-1%,28*,55*
C/C(=C\C(=O)c1ccccc1)NNc1nc2ccccc2s1,25%,0%,27%,21%,44*,110*
CSc1ccc(CCNC(=O)c2c(C)oc3ncn(C)c(=O)c23)cc1,/,-3%,/,/,/,/
CC1=NC(Nc2nc(C)c3ccccc3n2)=NC(C)(C)C1,?,25µM*,-6%,?,-1,-11
COc1cc2c(-c3ccc(O)cc3)nc3c(c(C)nn3-c3ccccc3)c2cc1OC,15µM*,-6%,1%,34%,-1,-19
COC(=O)C1=C(C(=O)OC)SC2(S1)C(C(=O)OC)=C(C(=O)OC)SC1=C2c2cc(C)ccc2NC1(C)C,?,7%,?,/,30,20
Cc1cccc(N(CC(=O)NC(C)(C)C)C(=O)CCC(=O)Nc2ccccn2)c1,-18%,2%,-8%,?,-2,-5
CS(=O)(=O)c1cnc(-c2ccccc2)nc1Oc1ccc(Cl)cc1,1%,-5%,12%,20%,7,-1
Cc1nnc(SCC(=O)Nc2ccc3c(c2)OCCO3)s1,?,-22%,-6%,-52%,2,29
CC(C)C(=O)Nc1ccc(-c2nc3cccnc3o2)cc1,75%,-10%,-12%,1%,33*,+
CSc1nc(NCC(C)O)c2c3c(sc2n1)CN(C)CC3 (stereo not drawn),?,-19%,0%,6.6µM*,-2,-7
Cc1c(C(=O)Nc2ccc(S(=O)(=O)N(C)C3CCN(C)CC3)cc2)oc2ccccc12,4.7µM*,-16%,/,?,/,/
OC[C@H]1OC(O)[C@@H](O)[C@@H](O)[C@H]1O (stereo partly drawn),/,/,/,/,-4,17
C/C(N)=C(/C#N)C(=O)COC(=O)c1ccccc1C(=O)c1ccc(C)cc1,-3%,-1%,/,2%,3,15
CCc1ccc(NC(=O)c2c(Cl)nc(C)c(Cl)c2C)cc1,?,-11%,1%,?,6,13
